Laboratory results: PubChem BioAssay (NCATS)
Inconclusive results are not listed. Where a call stands in place of a potency, no number is given. Values without a mark were called inactive. Active and inactive are the calls of the source. Calls come from the whole dose curve; as a rule, active = well fitted inhibition curve with a large enough effect; inconclusive = small, poorly fitted or top-dose-only effect; inactive = flat fitted curve, though single readings scatter.

Biological target: Calcium and integrin-binding protein 1 (Homo sapiens) (UniProt Q99828)
Sequence (Q99828 whole entry, looked up): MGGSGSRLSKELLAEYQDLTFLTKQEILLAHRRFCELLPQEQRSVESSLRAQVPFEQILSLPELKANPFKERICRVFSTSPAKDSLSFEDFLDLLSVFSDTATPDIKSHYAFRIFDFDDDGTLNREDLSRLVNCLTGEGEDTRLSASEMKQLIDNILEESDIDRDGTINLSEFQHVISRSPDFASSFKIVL
Experiment: Primary qHTS for Identification of Calcium Integrin Binding Protein 1 (CIB1) Competitor (AID 1508620)
How it was run: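 Fluorescence polarization competition: GST-tagged CIB1 (1 uM final) preincubated with compound 15 min at room temperature, then FITC-labelled alphaIIb peptide (100 nM final) added. After 15 min at room temperature, polarization read at Ex 480/Em 540.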
Potency is the fitted concentration of half-maximal effect.

Structure (SMILES) | Potency
O=[S+]([O-])(c1ccc2ncsc2c1)N1CCN([S+](=O)([O-])c2c(F)cccc2F)CC1 | inactive
O=C1CCCC2=C1C(c1[nH]ncc1Cl)N=C(Nc1nccs1)N2 (centres undefined) | inactive
CC(=O)N1CCN(c2ccc(NCc3ccc(-c4ccc(Br)cc4)o3)cc2)CC1 | inactive
O=C(O)c1ccc(O)c2ncc(N3CC(N4CCOCC4)C3)cc12 | inactive
O=S(=O)(c1ccc2c(c1)OCCO2)N1CCN(S(=O)(=O)c2cc(F)ccc2F)CC1 | inactive
CNc1cc2c(cc1S(=O)(=O)Nc1ccc(C)c(C)c1)CCC(=O)N2 | inactive
Cc1cccc(-n2cnc3cc(C(=O)N4CCCC(C(F)(F)F)C4)ccc32)c1 (centres undefined) | inactive
O=C1CCCC2=C1C(c1[nH]ncc1Cl)N=C(Nc1nc3c(Br)cccc3o1)N2 (centres undefined) | inactive
O=C(NNC(=O)c1cc2ccccc2[nH]1)OCc1ccccc1 | inactive
Cc1ccc(OCCn2c(CCNC(=O)c3ccc(Br)o3)nc3ccccc32)cc1 | inactive
Cn1nnnc1Sc1ncnc2scc(-c3cnc(N)nc3)c12 | inactive
Cc1cc2c(s1)c1cnn(Cc3ccc(C)c(F)c3)c(=O)c1n2C | inactive
COc1cc(OC)c(C(CC(=O)N2CC(C)CC(C)C2)c2ccc3c(c2)OCO3)c(OCC(N)=O)c1 (centres undefined) | inactive
CC(=O)NC(c1ccco1)c1cc(Cl)c2ccc(N3CCCCC3)nc2c1O (centres undefined) | inactive
Cc1cc2c(s1)c1cnn(Cc3ccc(Br)cc3)c(=O)c1n2C | inactive
CC(=O)Nc1ccc(OCc2cccc(C3Nc4ccccc4C(=O)N3Cc3ccco3)c2)cc1 (centres undefined) | inactive
O=C(Nc1ccc(Cl)c(Cl)c1)Nc1nnc(C2CCCCC2)s1 | inactive
O=C(Cc1ccc(Cl)c(Cl)c1)Nc1ccc([S+](=O)([O-])Nc2cccc([N+](=O)[O-])c2)cc1 | inactive
Cc1cnc(-c2ccccc2OC(C)C)nc1NCc1ccc(-n2ccnn2)cc1 | inactive
Cc1csc(CNc2ncnc3ccc(-c4cccc(Cl)c4)cc23)c1 | inactive
Cc1ccc2oc(NC3=NC4(CCCC4)C4=C(CCCC4=O)N3)nc2c1 | inactive
Cn1nnnc1Sc1ncnc2scc(-c3cccc([N+](=O)[O-])c3)c12 | inactive

Structure (SMILES) | Potency
COc1cc(O)c(C(CC(=O)N2C[C@H](C)C[C@H](C)C2)c2ccc3c(c2)OCO3)c(OC)c1 (some centres undefined) | inactive
CC(=O)Nc1sc2c(c1-c1nc3ccccc3o1)CCN(C(C)C)C2 | 50.1 µM (active)
CCOc1ccc(CCNC(=O)CN(C)C)cc1OCC | inactive
Nc1cc(NC(=O)Nc2nnc(-c3ccncc3)s2)ccc1Cl | inactive
COc1ccc(C2Nc3ccccc3C(=O)N2Cc2ccccc2C)cc1COc1ccc(NC(C)=O)cc1 (centres undefined) | inactive
O=C(O)CN1C(=O)/C(=C/c2ccc(-c3cccc(Cl)c3)o2)SC1=S | inactive
O=C1CCc2cc(S(=O)(=O)Nc3ccc4ccccc4c3)ccc2N1 | inactive
Cc1cc(NS(=O)(=O)c2ccc(NC(=O)Cc3ccc(Cl)c(C(F)(F)F)c3)cc2)no1 | inactive
O=S(=O)(c1cccc(-c2n[nH]c(=S)n2-c2ccccc2)c1)N1CCCC1 | inactive
O=C(OCC#CCSc1nnc(-c2cccc3ccccc23)o1)c1ccc(Br)cc1 | inactive
CC(=O)Nc1ccc(OCc2cccc(-c3nc4ccccc4c(=O)n3Cc3ccco3)c2)cc1 | inactive
CN(Cc1ccc(-c2ccc(C#N)cc2)o1)c1ccc(N2CCN(C(=O)OC(C)(C)C)CC2)cc1 | inactive
Cc1cc(C)nc(NC(=S)N2CC3CN(c4ccc(Cl)cc4C(F)(F)F)CC3C2)c1 (centres undefined) | inactive
CCOC(=O)c1ccc(-c2ccc3ncnc(N(C)Cc4sccc4C)c3c2)o1 | inactive
c1cncc(-c2ccc(CNc3nc(N4CCOCC4)nc4ccccc34)cc2)c1 | inactive
Fc1ccc(-c2noc(CCCCSc3nnc(-c4cccc5ccccc45)o3)n2)cc1 | inactive
CN(C)c1ccc(C2N=C(Nc3nc4ccccc4o3)NC3=C2C(=O)CCC3)cc1 (centres undefined) | inactive
Cc1ccc(OCCn2c(CCNC(=O)c3ccccc3)nc3ccccc32)cc1 | inactive
CC1(C)CC2CC(C)(CN2S(=O)(=O)c2ccc(C(=O)Nc3ccc(Cl)cc3)cc2)C1 (centres undefined) | inactive
O=C(O)c1ccc2c(c1)C(=O)N([C@H](Cc1ccc(Cl)cc1)C(=O)O)C2=O | inactive
Cc1cc(CNc2ncnc3ccc(-c4ccc5c(c4)OCO5)cc23)c(C)o1 | inactive
O=S(=O)(NCCNS(=O)(=O)c1c(F)cccc1F)c1ccc2c(c1)OCCO2 | inactive
